Assay results: ChEMBL document CHEMBL3433997, “St. Jude Leishmania screening dataset” (2016)

How the values were obtained:
Type in all cases: functional
[1] = target: Solute carrier family 2, facilitated glucose transporter member 1 (Homo sapiens) (UniProt P11166); assay: ST_JUDE_LEISH: Cytotoxicity at 2uM final concentration against transgenic Leishmania Mexicana promastigotes LmGLUT1 that are glucose transport deficient and complemented with the human glucose transporter GLUT1. Activity is measured by DNA content using SYBR green in vitro
Sequence of Solute carrier family 2, facilitated glucose transporter member 1 (Homo sapiens) (P11166 whole entry): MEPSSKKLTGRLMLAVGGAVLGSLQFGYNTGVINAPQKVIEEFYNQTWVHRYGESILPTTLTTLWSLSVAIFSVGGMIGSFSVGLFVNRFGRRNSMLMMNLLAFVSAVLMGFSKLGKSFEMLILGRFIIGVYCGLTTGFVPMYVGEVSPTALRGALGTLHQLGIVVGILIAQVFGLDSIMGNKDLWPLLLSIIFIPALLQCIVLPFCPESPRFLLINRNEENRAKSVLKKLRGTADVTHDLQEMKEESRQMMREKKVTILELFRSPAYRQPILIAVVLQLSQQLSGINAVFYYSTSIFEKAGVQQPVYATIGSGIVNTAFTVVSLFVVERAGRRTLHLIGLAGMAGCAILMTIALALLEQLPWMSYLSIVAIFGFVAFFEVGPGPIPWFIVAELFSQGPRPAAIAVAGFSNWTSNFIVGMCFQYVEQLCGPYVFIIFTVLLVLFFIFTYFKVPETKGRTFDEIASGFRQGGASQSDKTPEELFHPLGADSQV

[2] = target: Hexose transporter 1 (Plasmodium falciparum) (UniProt O97467); assay: ST_JUDE_LEISH: Cytotoxicity at 2uM final concentration against transgenic Leishmania Mexicana promastigotes LmPfHT that are glucose transport deficient and complemented with the Plasmodium falciparum hexose transporter. Activity is measured by DNA content using SYBR green in vitro
[3] = target: Glucose transporter (Leishmania mexicana) (UniProt O61059); assay: ST_JUDE_LEISH: Cytotoxicity at 2uM final concentration against transgenic Leishmania Mexicana promastigotes LmGT2 that are glucose transport deficient and complemented with the L. Mexicana glucose transporter 2. Activity is measured by DNA content using SYBR green in vitro

## CCCCCCCN1CC[C@@H](CCC(O)c2ccnc3ccc(OC)cc23)[C@@H](CC)C1 (some centres not stated)
[1]
  inhibition: -0.47%
[2]
  inhibition: 0.63%
[3]
  inhibition: 0.73%

## Cc1nn(C)c(C)c1CN(Cc1nc(-c2cccc(Oc3ccccc3)c2)oc1C)C1CC1
[1]
  inhibition: 4.08%
[2]
  inhibition: 4.11%
[3]
  inhibition: 5.34%

## CS(=O)(=O)Nc1cccc(-c2cnc3[nH]cc(-c4ccc(CCC(=O)O)cc4)c3c2)c1
[1]
  inhibition: 2.69%
[2]
  inhibition: 1.66%
[3]
  inhibition: 4.76%

## Cc1cc(CNCCCCCNCc2ccc(Cl)cc2)ccc1O
[1]
  inhibition: 1.35%
[2]
  inhibition: 1.91%
[3]
  inhibition: 2.91%

## O=C(/C=C/c1ccc(Cl)c(Cl)c1)NCCCCCN1CCC(NC(=O)NCCc2ccccc2)CC1
[1]
  inhibition: 1.48%
[2]
  inhibition: 1.69%
[3]
  inhibition: -3.26%

## Cc1cc(N(C)C)nc(Nc2ccc(NC(=O)COc3ccccc3)cc2)n1
[1]
  inhibition: 2.72%
[2]
  inhibition: 7.92%
[3]
  inhibition: -2.15%

## Cc1cc(CN2CC[C@H](NC(=O)c3ccc(Cl)c(Cl)c3)C2)ccc1OCCN1CCCC1
[1]
  inhibition: -1.05%
[2]
  inhibition: 1.81%
[3]
  inhibition: -2.1%

## CO/C(=C\C=C\c1cc2cc(Cl)c(Cl)cc2[nH]1)C(=O)NCCCN1CCN(Cc2ccccc2)CC1
[1]
  inhibition: 2.32%
[2]
  inhibition: 0.91%
[3]
  inhibition: 2.11%

## COc1cccc(-c2cc3nc4c(c(NCCCn5ccnc5)n3n2)CCCC4)c1
[1]
  inhibition: 2.73%
[2]
  inhibition: 5.03%
[3]
  inhibition: 2.77%

## COc1cccc(-c2ccc(O)c(CNCCc3cccc(F)c3)c2)n1
[1]
  inhibition: -0.7%
[2]
  inhibition: 3.14%
[3]
  inhibition: 2%

## COc1ccc(N2CCN(CCCC/C=C/c3ccc(NC(=O)c4cc(Cl)cc(Cl)c4)cc3)CC2)c(OC)c1
[1]
  inhibition: 2.58%
[2]
  inhibition: 1.17%
[3]
  inhibition: 0.93%

## CCOC(=O)C(C#N)NC(=O)C=Cc1ccccc1 (configuration not stated)
[1]
  inhibition: 7.73%
[2]
  inhibition: 6.93%
[3]
  inhibition: 5.14%

## Cc1cc(NCCC(=O)Nc2ccccc2)nc(NCCc2ccc(F)cc2)n1
[1]
  inhibition: 3.19%
[2]
  inhibition: 3.34%
[3]
  inhibition: 1.6%

## COc1cc(OCCCN(C)Cc2ccc(OC)c(OC)c2)ccc1NC(=O)c1cccc2c(O)c3cccc(F)c3nc12
[1]
  inhibition: 2.95%
[2]
  inhibition: 2.52%
[3]
  inhibition: 0.63%

## COc1ccccc1C(=O)Nc1ccc(Nc2nc(C)cc(N(C)C)n2)cc1
[1]
  inhibition: 7.13%
[2]
  inhibition: 18.3%
[3]
  inhibition: 5.83%

## CCc1ccc(NC(=O)c2ccc(CN3CCCN(Cc4cccc(Cl)c4)CC3)cc2)cc1
[1]
  inhibition: 1.47%
[2]
  inhibition: 2.69%
[3]
  inhibition: 2.29%

## COC(=O)c1ccc(CCCNCC(O)c2cccc(C(F)(F)F)c2)cc1 (configuration not stated)
[1]
  inhibition: 2.51%
[2]
  inhibition: 3.05%
[3]
  inhibition: 6.4%

## c1ccc2ncc(CNCCCCCCCCNCc3cnc4ccccc4c3)cc2c1
[1]
  inhibition: -0.67%
[2]
  inhibition: -0.08%
[3]
  inhibition: 0.09%

## COc1cc(NC(=O)c2ccc3oc4ccccc4c3c2)ccc1OCCN1CCCCC1
[1]
  inhibition: -0.45%
[2]
  inhibition: 1.28%
[3]
  inhibition: 0.62%

## O=C(NCCN1CCOCC1)c1ccc(N2CCC(Oc3ccc4ccccc4c3)CC2)nc1
[1]
  inhibition: 7.02%
[2]
  inhibition: 6.04%
[3]
  inhibition: 6.12%

## CCCCOc1cc(OC)c2ccccc2c1CCNCCCCNCCc1c(OCCCC)cc(OC)c2ccccc12
[1]
  inhibition: 105%
[2]
  inhibition: 106%
[3]
  inhibition: 104%

## CC(CN(C)C)C(=O)Nc1ccc(-c2cccc(-c3nc4cc(C(F)(F)F)ccc4[nH]3)c2)cc1 (configuration not stated)
[1]
  inhibition: 1.9%
[2]
  inhibition: 1.89%
[3]
  inhibition: -2.14%

## COc1ccc(N2CCN(CCc3ccc(NC(=O)c4ccc([N+](=O)[O-])cc4)cc3)CC2)c(OC)c1
[1]
  inhibition: 9.1%
[2]
  inhibition: 6.72%
[3]
  inhibition: 6.07%

## O=C(/C=C/c1ccc(F)cc1)NC1CCC(CCN2CCCN(c3ccc(C(F)(F)F)cn3)CC2)CC1 (configuration not stated)
[1]
  inhibition: 1.97%
[2]
  inhibition: -0.46%
[3]
  inhibition: -1.02%

## CCN1CCN(c2ccc(Nc3ccnc4ccc(Br)cc34)cc2)CC1
[1]
  inhibition: 1.43%
[2]
  inhibition: 0.09%
[3]
  inhibition: -0.25%

## Cc1onc(-c2c(Cl)cccc2Cl)c1C(=O)N1CCc2cc3nccc(N4CCN5CCC[C@H]5C4)c3cc21
[1]
  inhibition: 3.46%
[2]
  inhibition: 4.46%
[3]
  inhibition: 5.26%

## Nc1nc(N)c2c3c(ccc2n1)CCC3
[1]
  inhibition: 0.87%
[2]
  inhibition: 1.48%
[3]
  inhibition: 1.24%

## CCCN(CC1CC1)c1ncc(-c2cccc(CNCc3ccccc3O)c2)cn1
[1]
  inhibition: -1.8%
[2]
  inhibition: -2.3%
[3]
  inhibition: -1.63%

## Cc1cc(=O)oc2c1ccc1oc(C(O)c3ccc(Cl)cc3)c(C)c12 (configuration not stated)
[1]
  inhibition: -0.12%
[2]
  inhibition: 0.59%
[3]
  inhibition: -1.6%

## c1cc(-c2ccc(CNC3CCOCC3)cc2)cc(-c2nc3ccccc3[nH]2)c1
[1]
  inhibition: -0.19%
[2]
  inhibition: 1.26%
[3]
  inhibition: -2.46%

## COc1ccc(OCCCON2C(=N)N=C(N)NC2(C)C)cc1
[1]
  inhibition: 5%
[2]
  inhibition: 1.09%
[3]
  inhibition: 1.17%

## COc1ccc(CNC2Cc3ccccc3C2)cc1-c1ccc(OC)c(S(=O)(=O)NCCN2CCCC2)c1
[1]
  inhibition: 1.59%
[2]
  inhibition: 1.67%
[3]
  inhibition: -1.29%

## CN(C)CCN(C)Cc1nc(-c2ccc3c(Nc4ccc(Oc5ccccc5)cc4)ccnc3c2)cs1
[1]
  inhibition: 2.99%
[2]
  inhibition: 3.38%
[3]
  inhibition: 2.65%

## CCc1ccc(O)c(-c2cc(C(=O)Nc3ccc(OC)c(Cl)c3)[nH]n2)c1
[1]
  inhibition: 0.23%
[2]
  inhibition: 0.3%
[3]
  inhibition: -7%
